About 8,800 targets were measured; listed, in parts, are those with a hit and a random draw of the rest. About 0.5% of all pairs of compound and target were hits.
Legend:
Test in all cases: log2 fold change, soluble protein after heating vs DMSO (PISA); higher = thermal stabilisation; K562 lysate, 10 uM; active = over 0.2 and 3.5 SD of the protein, either way, in both replicates (recomputed)
[1] = compound: C1=CC=C(C=C1)[C@H](COC2=CC3=C(C=C2)NC(=O)N3)NC(=O)C4=CC=CN(C4=O)CC5=CC(=C(C=C5)F)F
Method in brief: (§1)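 A 30 min treatment with 10 μM compound was applied to crude K562 extract at 1 mg/mL protein in PBS pH 7.4 with 1 mM MgCl2. Heating for 3 min spanned 48°C-58°C, after which aliquots were pooled, adjusted to 0.5% NP-40 at 4°C and spun at 21,000xg for 90 min. TMTpro 16plex LC-MS/MS of the supernatant, with channel sums equalised, gave values recorded as log-two fold change in thermal stability against solvent controls, from duplicates.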

[2] = compound: CC1=C(SC2=C1C(=N[C@H](C3=NN=C(N32)C)CC(=O)N)C4=CC=C(C=C4)Cl)C
Method in brief: as §1

[3] = compound: CC1=C2C(=CC=C1)N=C(N(C2=O)C3=CC=CC=C3C)CN4C=NC5=C(N=CN=C54)N
Method in brief: as §1

[4] = compound: Cc1sc2c(c1C)C(c1ccc(Cl)cc1)=N[C@@H](CC(=O)OC(C)(C)C)c1nnc(C)n1-2
Method in brief: as §1

[5] = compound: c1ccc([C@@H]2C[C@H]2NC2CCNCC2)cc1
Method in brief: as §1

Measured: log2 fold change

NFKBIE (UniProt O00221)
Chain of UniProt O00221 (O00221 whole entry, looked up): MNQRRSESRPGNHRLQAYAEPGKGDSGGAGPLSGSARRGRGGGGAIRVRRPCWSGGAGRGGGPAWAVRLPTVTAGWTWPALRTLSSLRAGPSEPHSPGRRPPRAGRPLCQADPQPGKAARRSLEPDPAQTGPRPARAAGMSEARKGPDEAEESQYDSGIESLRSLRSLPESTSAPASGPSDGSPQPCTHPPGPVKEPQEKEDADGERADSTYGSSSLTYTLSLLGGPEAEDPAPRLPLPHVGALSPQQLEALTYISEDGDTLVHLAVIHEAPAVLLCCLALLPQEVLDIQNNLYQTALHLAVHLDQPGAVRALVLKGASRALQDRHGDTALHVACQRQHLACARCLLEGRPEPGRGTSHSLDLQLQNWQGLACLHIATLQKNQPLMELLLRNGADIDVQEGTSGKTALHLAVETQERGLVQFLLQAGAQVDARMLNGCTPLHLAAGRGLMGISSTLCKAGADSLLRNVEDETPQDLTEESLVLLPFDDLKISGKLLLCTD
inactive: [1] -0.014 | [2] -0.068 | [3] 0.033 | [4] 0.081 | [5] -0.087

NEK9 (UniProt Q8TD19)
inactive: [1] -0.002 | [2] 0.002 | [3] -0.033 | [4] 0.017 | [5] -0.032

OSBP2 (UniProt Q969R2)
Chain of UniProt Q969R2 (Q969R2 whole entry, looked up): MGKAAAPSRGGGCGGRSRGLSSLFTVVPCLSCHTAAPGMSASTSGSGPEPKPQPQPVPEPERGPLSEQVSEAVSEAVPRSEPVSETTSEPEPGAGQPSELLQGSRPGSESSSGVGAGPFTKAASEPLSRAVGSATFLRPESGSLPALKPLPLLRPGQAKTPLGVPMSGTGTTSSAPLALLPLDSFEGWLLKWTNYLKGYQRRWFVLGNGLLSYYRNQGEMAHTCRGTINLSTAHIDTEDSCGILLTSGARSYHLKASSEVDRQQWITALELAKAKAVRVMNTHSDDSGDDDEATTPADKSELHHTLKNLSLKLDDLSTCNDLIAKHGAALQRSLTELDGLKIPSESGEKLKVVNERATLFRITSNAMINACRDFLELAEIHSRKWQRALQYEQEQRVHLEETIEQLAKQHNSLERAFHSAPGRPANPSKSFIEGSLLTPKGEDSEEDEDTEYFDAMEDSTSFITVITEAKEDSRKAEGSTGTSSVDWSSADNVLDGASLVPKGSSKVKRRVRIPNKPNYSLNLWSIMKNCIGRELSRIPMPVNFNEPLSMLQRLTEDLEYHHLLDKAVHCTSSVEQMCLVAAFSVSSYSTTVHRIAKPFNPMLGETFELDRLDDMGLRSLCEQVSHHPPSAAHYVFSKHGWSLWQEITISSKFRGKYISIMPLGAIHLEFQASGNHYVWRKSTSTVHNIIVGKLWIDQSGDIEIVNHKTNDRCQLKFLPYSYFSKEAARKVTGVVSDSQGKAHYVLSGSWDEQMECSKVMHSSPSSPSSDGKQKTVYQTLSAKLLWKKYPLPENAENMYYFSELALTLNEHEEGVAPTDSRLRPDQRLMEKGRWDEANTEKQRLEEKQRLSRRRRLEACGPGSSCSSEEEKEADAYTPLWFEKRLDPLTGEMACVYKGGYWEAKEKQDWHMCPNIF
inactive: [1] 0.021 | [2] 0.046 | [3] 0.019 | [4] -0.095 | [5] -0.439

NFATC2IP (UniProt Q8NCF5)
Chain of UniProt Q8NCF5 (Q8NCF5 whole entry, looked up): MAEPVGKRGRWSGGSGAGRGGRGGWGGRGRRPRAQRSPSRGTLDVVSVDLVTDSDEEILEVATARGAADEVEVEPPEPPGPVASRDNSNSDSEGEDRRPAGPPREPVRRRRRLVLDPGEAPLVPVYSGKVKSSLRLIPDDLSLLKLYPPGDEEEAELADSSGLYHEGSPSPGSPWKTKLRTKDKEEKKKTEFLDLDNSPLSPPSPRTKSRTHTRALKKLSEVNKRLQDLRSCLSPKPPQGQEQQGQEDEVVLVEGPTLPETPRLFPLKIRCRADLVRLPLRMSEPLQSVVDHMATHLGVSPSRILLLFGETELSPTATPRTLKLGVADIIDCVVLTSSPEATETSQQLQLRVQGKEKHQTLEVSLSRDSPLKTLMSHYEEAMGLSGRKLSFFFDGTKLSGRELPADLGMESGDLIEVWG
inactive: [1] 0.012 | [2] -0.01 | [3] 0.009 | [4] 0.138 | [5] 0.049

MSH2 (UniProt P43246)
Chain of UniProt P43246 (P43246 whole entry, looked up): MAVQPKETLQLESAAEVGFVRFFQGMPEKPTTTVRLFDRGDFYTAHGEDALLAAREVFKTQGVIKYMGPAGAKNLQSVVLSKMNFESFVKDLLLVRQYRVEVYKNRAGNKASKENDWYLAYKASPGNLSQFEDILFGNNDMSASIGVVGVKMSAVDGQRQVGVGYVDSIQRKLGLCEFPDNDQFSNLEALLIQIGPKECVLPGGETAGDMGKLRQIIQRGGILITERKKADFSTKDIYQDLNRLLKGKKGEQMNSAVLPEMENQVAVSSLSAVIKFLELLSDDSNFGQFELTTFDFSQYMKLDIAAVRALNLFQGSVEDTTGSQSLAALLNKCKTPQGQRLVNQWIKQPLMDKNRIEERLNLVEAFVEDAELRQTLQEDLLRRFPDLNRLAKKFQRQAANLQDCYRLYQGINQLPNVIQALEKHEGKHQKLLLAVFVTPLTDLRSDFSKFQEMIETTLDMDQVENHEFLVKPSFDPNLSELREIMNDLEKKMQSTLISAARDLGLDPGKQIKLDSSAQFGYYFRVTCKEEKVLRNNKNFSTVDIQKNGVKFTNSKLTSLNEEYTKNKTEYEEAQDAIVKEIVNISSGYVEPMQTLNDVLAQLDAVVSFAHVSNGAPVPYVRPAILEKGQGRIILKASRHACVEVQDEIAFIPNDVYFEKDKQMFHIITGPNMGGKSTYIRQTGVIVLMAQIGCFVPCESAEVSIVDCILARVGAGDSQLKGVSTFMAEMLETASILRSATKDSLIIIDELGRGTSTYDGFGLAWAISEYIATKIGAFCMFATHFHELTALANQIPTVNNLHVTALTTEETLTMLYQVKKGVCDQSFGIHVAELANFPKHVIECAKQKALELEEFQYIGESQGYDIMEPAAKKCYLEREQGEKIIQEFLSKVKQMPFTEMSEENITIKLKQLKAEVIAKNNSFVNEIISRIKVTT
inactive: [1] 0.018 | [2] -0.006 | [3] 0.028 | [4] 0.001 | [5] 0.065

NEDD8 (UniProt Q15843)
Chain of UniProt Q15843 (Q15843 whole entry, looked up): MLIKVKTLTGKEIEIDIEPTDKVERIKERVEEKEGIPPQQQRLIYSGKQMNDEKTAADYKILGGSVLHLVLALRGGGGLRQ
inactive: [1] 0.051 | [2] -0.014 | [3] -0.047 | [4] 0.002 | [5] 0.085

MTA3 (UniProt Q9BTC8)
inactive: [1] -0.006 | [2] -0.047 | [3] 0.002 | [4] 0.014 | [5] -0.001

NUP205 (UniProt Q92621)
inactive: [1] -0.042 | [2] -0.019 | [3] 0.045 | [4] 0.006 | [5] -0.001

NPM3 (UniProt O75607)
inactive: [1] 0.172 | [2] -0.045 | [3] -0.009 | [4] -0.03 | [5] -0.157

NADK2 (UniProt Q4G0N4)
inactive: [1] 0.057 | [2] 0.007 | [3] -0.006 | [4] 0.045 | [5] -0.012

NUCB2 (UniProt P80303)
Chain of UniProt P80303 (P80303 whole entry, looked up): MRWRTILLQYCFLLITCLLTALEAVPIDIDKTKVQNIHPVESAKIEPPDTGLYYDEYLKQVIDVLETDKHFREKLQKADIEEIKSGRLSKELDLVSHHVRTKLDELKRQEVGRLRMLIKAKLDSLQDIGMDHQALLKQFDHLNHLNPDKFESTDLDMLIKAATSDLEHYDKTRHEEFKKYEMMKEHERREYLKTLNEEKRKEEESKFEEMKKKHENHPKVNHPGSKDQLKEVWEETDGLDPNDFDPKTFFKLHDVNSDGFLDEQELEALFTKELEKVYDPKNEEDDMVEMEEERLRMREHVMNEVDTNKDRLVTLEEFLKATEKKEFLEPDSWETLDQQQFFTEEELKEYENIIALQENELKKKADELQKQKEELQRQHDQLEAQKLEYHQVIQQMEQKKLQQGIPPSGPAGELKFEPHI
inactive: [1] 0.041 | [2] -0.005 | [3] -0.011 | [4] -0.021 | [5] 0.079

OSGEP (UniProt Q9NPF4)
Chain of UniProt Q9NPF4 (Q9NPF4 whole entry, looked up): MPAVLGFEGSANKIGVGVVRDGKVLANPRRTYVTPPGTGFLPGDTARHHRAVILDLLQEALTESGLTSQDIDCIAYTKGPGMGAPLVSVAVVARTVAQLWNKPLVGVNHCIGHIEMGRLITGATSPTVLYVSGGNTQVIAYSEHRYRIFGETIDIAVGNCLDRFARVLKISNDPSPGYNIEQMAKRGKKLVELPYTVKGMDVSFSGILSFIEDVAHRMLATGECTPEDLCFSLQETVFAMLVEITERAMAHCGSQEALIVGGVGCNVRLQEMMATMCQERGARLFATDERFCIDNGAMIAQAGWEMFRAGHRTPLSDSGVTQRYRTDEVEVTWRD
inactive: [1] -0.007 | [2] 0.031 | [3] 0.036 | [4] 0.063 | [5] 0.011

NUP160 (UniProt Q12769)
Chain of UniProt Q12769 (Q12769 whole entry, looked up): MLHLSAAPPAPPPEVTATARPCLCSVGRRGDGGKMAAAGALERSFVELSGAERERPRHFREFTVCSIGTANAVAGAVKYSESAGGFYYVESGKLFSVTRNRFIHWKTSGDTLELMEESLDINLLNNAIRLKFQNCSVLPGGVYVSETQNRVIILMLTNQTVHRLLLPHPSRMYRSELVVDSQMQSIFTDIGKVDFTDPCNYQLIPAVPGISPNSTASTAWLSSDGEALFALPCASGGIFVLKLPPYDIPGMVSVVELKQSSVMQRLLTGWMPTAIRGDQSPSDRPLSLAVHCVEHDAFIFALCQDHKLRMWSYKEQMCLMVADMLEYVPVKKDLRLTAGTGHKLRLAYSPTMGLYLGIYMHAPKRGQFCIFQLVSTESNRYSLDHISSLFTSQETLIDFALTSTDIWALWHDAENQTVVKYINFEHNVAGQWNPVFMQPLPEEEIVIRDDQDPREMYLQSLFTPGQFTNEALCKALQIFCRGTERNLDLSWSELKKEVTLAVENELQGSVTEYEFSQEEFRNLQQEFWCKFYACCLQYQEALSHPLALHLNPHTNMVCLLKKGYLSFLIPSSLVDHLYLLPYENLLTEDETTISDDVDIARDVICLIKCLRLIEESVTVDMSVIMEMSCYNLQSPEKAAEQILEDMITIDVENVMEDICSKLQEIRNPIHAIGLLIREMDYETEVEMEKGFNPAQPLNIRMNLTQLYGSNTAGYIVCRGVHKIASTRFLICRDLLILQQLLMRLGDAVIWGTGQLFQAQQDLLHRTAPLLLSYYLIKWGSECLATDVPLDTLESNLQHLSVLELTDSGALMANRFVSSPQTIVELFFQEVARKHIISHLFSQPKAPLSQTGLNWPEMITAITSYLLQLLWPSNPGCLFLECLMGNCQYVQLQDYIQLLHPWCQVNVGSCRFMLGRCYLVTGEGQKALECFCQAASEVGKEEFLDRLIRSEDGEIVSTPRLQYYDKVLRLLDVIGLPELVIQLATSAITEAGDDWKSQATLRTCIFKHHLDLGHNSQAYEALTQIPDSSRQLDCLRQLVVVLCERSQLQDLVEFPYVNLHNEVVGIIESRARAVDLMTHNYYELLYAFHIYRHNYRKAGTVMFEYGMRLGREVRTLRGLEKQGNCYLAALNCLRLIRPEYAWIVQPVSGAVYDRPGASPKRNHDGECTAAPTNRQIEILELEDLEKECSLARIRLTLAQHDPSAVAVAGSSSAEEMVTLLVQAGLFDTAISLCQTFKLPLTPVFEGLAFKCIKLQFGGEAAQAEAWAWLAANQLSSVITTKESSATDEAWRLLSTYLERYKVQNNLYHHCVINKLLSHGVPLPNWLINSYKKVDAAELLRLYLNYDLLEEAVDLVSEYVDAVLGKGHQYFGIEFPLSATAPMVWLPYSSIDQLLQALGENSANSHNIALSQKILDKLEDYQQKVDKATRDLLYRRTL
inactive: [1] -0.021 | [2] -0.027 | [3] 0.012 | [4] -0.04 | [5] 0.01

MRPL58 (UniProt Q14197)
inactive: [1] 0.011 | [2] 0.029 | [3] 0.075 | [4] -0.002 | [5] 0.081

NCAPD3 (UniProt P42695)
inactive: [1] 0.028 | [2] -0.007 | [3] 0.046 | [4] -0.005 | [5] 0.016

OARD1 (UniProt Q9Y530)
inactive: [1] -0.005 | [2] -0.014 | [3] 0.035 | [4] 0.044 | [5] -0.005

From the supplement of paper PMC10849652
